Data taken from the supplement of paper PMC6555819.

Tests used:
Assay in all cases: PBM binding z-score (relative to random genomic background probes); higher = stronger binding; sequences stand for … in GC…GCGATTGACAGCGTAGAATGAAGG
[1] = test system: FXR:RXRa (NR concentration 270 nM, RXRa partner concentration 90 nM)
In short: (§1)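 For binding z-scores, the reference was random background probes on custom Agilent 4×180K protein-binding microarrays. These arrays were incubated 1 h with ligand-free nuclear receptor dimers in PBS pH 7.4, 2% milk, 0.02% Triton X-100, 1 mM DTT, 0.2 mg/mL BSA and 0.4 mg/ml salmon testes DNA. Fluorescence was scanned after antibody detection of each partner (one per run) and regression-normalized.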

[2] = test system: LXRa:RXRa (NR concentration 270 nM, RXRa partner concentration 90 nM)
In short: as §1

[3] = test system: LXRa homodimer (NR concentration 270 nM)
In short: as §1

[4] = test system: LXRb:RXRa (NR concentration 270 nM, RXRa partner concentration 90 nM)
In short: as §1

[5] = test system: LXRb homodimer (NR concentration 270 nM)
In short: as §1

[6] = test system: PPARa:RXRa (NR concentration 270 nM, RXRa partner concentration 90 nM)
In short: as §1

[7] = test system: PPARg:RXRa (NR concentration 180 nM, RXRa partner concentration 90 nM)
In short: as §1

[8] = test system: PPARg:RXRa 270nM:90nM, anti-RXR (NR concentration 270 nM, RXRa partner concentration 90 nM)
In short: as §1

[9] = test system: PPARg:RXRa 30nM:10nM, anti-RXR (NR concentration 30 nM, RXRa partner concentration 10 nM)
In short: as §1

[10] = test system: PPARg:RXRa 90nM:30nM, anti-RXR (NR concentration 90 nM, RXRa partner concentration 30 nM)
In short: as §1

[11] = test system: PPARg:RXRa DBDmut IVT, anti-RXR (DBD mutation: RXRa K156A/R161A, NR concentration 270 nM, RXRa partner concentration 90 nM)
In short: as §1

[12] = test system: PPARg:RXRa IVT, anti-PPARg (NR concentration 270 nM, RXRa partner concentration 90 nM)
In short: as §1

[13] = test system: PPARg DBDmut:RXRa IVT, anti-PPARg (DBD mutation: PPARg1 K132A/R137A, NR concentration 270 nM, RXRa partner concentration 90 nM)
In short: as §1

[14] = test system: PPARg DBDmut IVT, anti-PPARg (DBD mutation: PPARg1 K132A/R137A, NR concentration 270 nM)
In short: as §1

[15] = test system: PPARg homodimer (NR concentration 180 nM)
In short: as §1

[16] = test system: PXR:RXRa (NR concentration 270 nM, RXRa partner concentration 90 nM)
In short: as §1

[17] = test system: PXR homodimer (NR concentration 270 nM)
In short: as §1

[18] = test system: RARa:RXR (NR concentration 270 nM, RXRa partner concentration 90 nM)
In short: as §1

[19] = test system: RARa homodimer (NR concentration 270 nM)
In short: as §1

[20] = test system: RARb:RXRa (NR concentration 270 nM, RXRa partner concentration 90 nM)
In short: as §1

Sequence | PBM binding z-score [1] | PBM binding z-score [2] | PBM binding z-score [3] | PBM binding z-score [4] | PBM binding z-score [5] | PBM binding z-score [6] | PBM binding z-score [7] | PBM binding z-score [8] | PBM binding z-score [9] | PBM binding z-score [10] | PBM binding z-score [11] | PBM binding z-score [12] | PBM binding z-score [13] | PBM binding z-score [14] | PBM binding z-score [15] | PBM binding z-score [16] | PBM binding z-score [17] | PBM binding z-score [18] | PBM binding z-score [19] | PBM binding z-score [20]
GCTCGGAGGACAAGCTCAGAGCTTTGTCCGTAGA | -0.583 | -0.885 | -0.935 | -0.784 | -0.639 | -0.425 | -1.69 | -1.3 | -1.5 | -1.33 | -0.93 | -0.339 | -0.667 | -0.738 | -0.886 | -0.742 | -0.896 | -0.828 | -1.84 | 0.862
TTACCAAGGTGAATGGTCGTTGATGCACGCCTTG | 0.766 | 0.485 | -0.417 | 0.403 | -0.853 | 1.35 | 1.32 | 2.39 | 1.14 | 2.06 | 2.03 | 2.67 | 0.334 | 0.253 | 0.0353 | 0.0282 | -0.612 | 0.364 | 0.953 | 1.46
TAGCCTAGGTCAGATCGGGCCAGTATGCGCTATA | 2.71 | 1.19 | -0.503 | 0.727 | -0.424 | 1.73 | 0.328 | 0.593 | -0.423 | 0.0994 | 0.347 | 1.3 | -0.699 | -0.549 | -0.654 | 0.891 | -0.704 | 0.898 | -0.754 | 3.16
GCTGCTACGTCAACTGATGGTCAGCTAAAGCTCG | -0.601 | -0.63 | -0.84 | -0.799 | -1.1 | -0.483 | -0.201 | -0.736 | -0.808 | -0.829 | -0.232 | -0.749 | -0.632 | -1.06 | -1.02 | -0.736 | -1.23 | -0.62 | -1.34 | -0.291
CCGACTGGGGAAGAAAGGTTACCATACCATCCGG | 0.169 | 0.579 | -0.0766 | 0.683 | -0.64 | 2.22 | 1.84 | 3.17 | 1.15 | 2.6 | -0.325 | 0.33 | -0.996 | -0.95 | 0.579 | 0.747 | -0.0818 | 1.3 | 0.0486 | 1.23
TCTAGTTGGTCAGGGAGGTCACACACGACGGGTA | 3.15 | 3.3 | 2.44 | 3.24 | 1.66 | 3.72 | 2.28 | 3.13 | 3.27 | 3.23 | 2.21 | 3.14 | 0.418 | 0.586 | 2.66 | 4.14 | 1.55 | 4.2 | 1.51 | 3.63
CGTCCAACGTCAAAGGTCAGTGAAGAGATGACGG | 2.97 | 3.2 | 0.576 | 2.94 | 0.0829 | 4.04 | 3.28 | 4.92 | 2.64 | 4.72 | -0.294 | 1.63 | -0.376 | -0.0246 | 3.55 | 3.58 | 0.376 | 5.04 | 1.79 | 4.24
TTACCAAGGTGAGCTGATGTCGTTGATCCAACTC | 0.178 | -0.111 | -0.671 | -0.252 | -0.971 | 0.344 | 0.146 | 0.25 | 0.147 | 0.11 | 1.17 | 1.55 | -0.517 | 0.259 | -0.264 | 0.24 | -0.552 | 0.2 | -0.759 | 0.933
AGTCAACGTTCATCTAGGTAACGTAAGATATGCT | -0.27 | -0.156 | -0.154 | -0.204 | -0.325 | 0.365 | 0.767 | 0.288 | 0.292 | 0.234 | 0.5 | 1.94 | 0.919 | 0.334 | 0.649 | -0.212 | -0.489 | 0.244 | -0.0246 | 0.796
AGTCAAAGTTCACTAGGTAACGTGAGATTCAGCT | 4.64 | 4.79 | 2.64 | 2.71 | 0.742 | 4.57 | 7.14 | 6.33 | 3.41 | 5.47 | 2.52 | 4.98 | 1.48 | 1.01 | 2.06 | 3.61 | 1.97 | 2.87 | 0.41 | 4.72
ATATGTAGGTTAAGGGTGATTCAGGTTGGTTCGC | 0.984 | 1.63 | 0.808 | 1.73 | 0.807 | 4.98 | 9.36 | 8.2 | 8.53 | 9.45 | 7.67 | 6.98 | 1.59 | 1.38 | 3.75 | 1.63 | 1.19 | 1.72 | 1.64 | 1.54
ATCTCTAGGTAAAGTTCAGTCAAAGATCGATAGA | 1.73 | 3.21 | 2.37 | 1.64 | 0.899 | 2.44 | 3.53 | 4.45 | 2.64 | 4.1 | 1.91 | 2.68 | 1.08 | 1.44 | 1.63 | 2.32 | 1.93 | 1.48 | 1.68 | 2.55
AGTCTAAGTTCATCTAGGTAACGTAAGATATGCT | 4.07 | 4.07 | 1.92 | 2.09 | 0.539 | 3.17 | 1.72 | 2.24 | 0.691 | 1.31 | 0.694 | 2.11 | 1.22 | 1.39 | 1.48 | 4.78 | 8.13 | 2.24 | 0.123 | 3.55
CCTACTGGGCCATCAGGTCATTGTTATCAACGTT | 1.46 | 1.31 | 1.14 | 1.7 | -0.00639 | 2.76 | 2.54 | 3.66 | 1.36 | 2.74 | 4.42 | 5.23 | 1.61 | 0.711 | 1.35 | 1.63 | 0.409 | 2.03 | 0.317 | 2.07
CTCGAAAGGACGTGCTCAGGTGAGTATACCAAAC | 0.0322 | -0.223 | -0.388 | -0.196 | -0.277 | -0.124 | 0.136 | -0.268 | -0.294 | -0.148 | -0.218 | -0.388 | -0.653 | -0.179 | -0.0329 | -0.345 | -0.1 | 0.0274 | -0.22 | 0.749
